PubChem BioAssay (EPA / NIEHS)
Activity calls are given as the source filed them. The calls were made as follows: active = hit-call score of the fitted dose curve at least 0.9, where 1 is the maximum; inactive = score below 0.9.

Assay: ATG_Oct_MLP_CIS: Attagene CIS-FACTORIAL HepG2 Assay for human Octamer-Binding Transcription Factor (Oct) (AID 2282993)
Conditions: HepG2 Attagene cis-factorial Oct reporter, mRNA; actives raise or lower the signal
Summary of the method: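 HepG2 cells transiently transfected with cis-promoter-driven multiplexed reporter transcription units, dosed for 24 h. Reporter mRNA quantified by RT-PCR, fluorescent labelling, HpaI digestion and capillary electrophoresis; bidirectional fits versus DMSO baseline.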

Structure (SMILES)	outcome	AC50
COc1ccc(C=O)cc1	inactive	
O=C(c1ccccc1)C(Cl)Cl		25.3 µM (active)
Nc1ccc(N=Nc2ccc(-c3ccc(N=Nc4c(S(=O)(=O)O)cc5cc(S(=O)(=O)O)c(N=Nc6ccccc6)c(O)c5c4N)cc3)cc2)c(N)c1	inactive	
O=C(CCl)CCl		26.1 µM (active)
O=C(Cc1ccccc1)c1ccccc1	inactive	
N#CCCO	inactive	
COC(=O)c1sccc1S(=O)(=O)NC(=O)Nc1nc(C)nc(OC)n1	inactive	
COc1ccc(C=O)cc1OC	inactive	
CCC[CH2][Sn]([CH2]CCC)([CH2]CCC)[O]C(=O)c1ccccc1	inactive	
C[C@H]1O[C@@H](O[C@H]2[C@@H](O)C[C@H](O[C@H]3[C@@H](O)C[C@H](O[C@H]4CC[C@@]5(C)[C@H](CC[C@@H]6[C@@H]5CC[C@]5(C)[C@@H](C7=CC(=O)OC7)CC[C@]65O)C4)O[C@@H]3C)O[C@@H]2C)C[C@H](O)[C@@H]1O		0.592 µM (active)
O=C1C(Cl)=C(Cl)C(=O)c2ccccc21	inactive	
COP(=O)(OC)O/C(=C\Cl)c1cc(Cl)c(Cl)cc1Cl		27.6 µM (active)
O=[N+]([O-])c1c(Cl)c(Cl)cc(Cl)c1Cl	inactive	
CN(CCCC(=O)c1cccnc1)N=O	inactive	
c1ccc(N=NNc2ccccc2)cc1		117 µM (active)
CC(=[OH+])/C=C(/C)[O-].CC(=[OH+])/C=C(/C)[O-].CC(=[OH+])/C=C(/C)[O-].[Fe]	inactive	
CCOP(=S)(OCC)SCCS(=O)(=O)CC	inactive	
Cn1sc(Cl)cc1=O	inactive	
CCCCCCCCSC(=O)Oc1cc(Cl)nnc1-c1ccccc1	inactive	
CNC(=O)O/N=C/C(C)(C)S(C)=O (centres undefined)	inactive	

Structure (SMILES)	outcome	AC50
c1cc[c]([Hg][c]2ccccc2)cc1		19 µM (active)
O=C/C=C/c1ccccc1	inactive	
Clc1nc(Cl)nc(Cl)n1	inactive	
COS(=O)(=O)c1ccc(C)cc1	inactive	
CCSC(C)CC1CC(=O)C(C(CC)=NOC/C=C/Cl)=C(O)C1 (centres undefined)	inactive	
C[C@H]1CCCC(=O)CCC/C=C/c2cc(O)cc(O)c2C(=O)O1		10.7 µM (active)
CCc1ccccc1C	inactive	
ClCc1ccccn1		59.6 µM (active)
O=C(NCO)NCO	inactive	
ClC1=C(Cl)[C@]2(Cl)[C@H]3[C@H]([C@H]4C=C[C@H]3C4)[C@@]1(Cl)C2(Cl)Cl	inactive	
O=C(Cl)c1ccc(Cl)cc1	inactive	
N#CN=C(N)N	inactive	
COc1ccccc1OC	inactive	
COC[C@H](C)N(C(=O)CCl)c1c(C)csc1C	inactive	
COP(=O)(OC)OC	inactive	
CCC(=O)c1ccccc1	inactive	
C=CC#N	inactive	
O=[N+]([O-])c1ccc2c3c(cccc13)CC2	inactive	
CCC(C)c1cccc(C(C)CC)c1O (centres undefined)	inactive	
